Results on 40 molecules are retold here after the supplement of paper PMC13380429.

The subject of one assay is Vero E6 infected with SARS-CoV-2. Kind of assay: morphology score (similarity to uninfected cells); higher = more like uninfected cells. The settings on record: 24 h.
`Nc1nc(Cl)nc2c1ncn2[C@@H]1O[C@H](CO)[C@@H](O)[C@H]1O` [2-chloroadenosine] (10 µM) returned a morphology score of -0.0246.

On to `Cc1ccc(OCCSc2ncccn2)c(Br)c1` (10 µM), for which the morphology score amounted to 0.0756.

For `CC(=O)Nc1ccc(S(=O)(=O)c2ccc(NC(C)=O)cc2)cc1` [acedapsone] (10 µM), the morphology score turned out to be 0.233.

On to `CCC(=O)NC1CCc2cccc(OC)c2C1` (stereo unspecified) (10 µM), for which the morphology score was -0.0478.

As to `O=C(Nc1ccc(S(=O)(=O)C(F)(F)F)cc1)C1=CCN(c2ncccc2C(F)(F)F)CC1` (10 µM), the morphology score is 0.135.

The molecule `O=c1ncn2nc(Sc3ccc(F)cc3F)ccc2c1-c1c(Cl)cccc1Cl` (10 µM) yielded a morphology score of -0.049.

The next assay shares this test system. Nature of the assay: SARS-CoV-2 infection rate relative to infected DMSO; higher = more infection, active = 60 or less. The settings on record: 24 h.
Consider `Cc1ccccc1-n1c(Cn2ncc3c(N)ncnc32)nc2cccc(C)c2c1=O` (10 µM), for which the SARS-CoV-2 infection rate is 45% (active).

As for `O=C(COc1ccc(C(=O)c2ccccc2)cc1)NC1CCN(Cc2ccccc2)CC1` [adiporon] (10 µM), the SARS-CoV-2 infection rate is 106% (inactive).

Turning to `Nc1ccn([C@H]2C[C@H](O)[C@@H](CO)O2)c(=O)n1` [torcitabine] (10 µM), the SARS-CoV-2 infection rate was 108% (inactive).

On to `CC(C)(C#N)c1cc(Cn2cncn2)cc(C(C)(C)C#N)c1` [anastrozole] (10 µM), for which the SARS-CoV-2 infection rate is 109% (inactive).

Regarding `C=CCNC(=O)c1cc([N+](=O)[O-])cc2c(=O)[nH]c(Nc3ccc(Cl)c(Cl)c3)nc12` (10 µM), the SARS-CoV-2 infection rate is 108% (inactive).

As to `CC(C)Oc1ccc2c(=O)c3cc(C(=O)O)ccc3oc2c1` (10 µM), the SARS-CoV-2 infection rate is 100% (inactive).

For `Cc1cc(OCc2nnc(SC3CCCC3)n2-c2cccnc2)ccc1-c1ccc(S(C)(=O)=O)cc1` (0.833333 µM), the SARS-CoV-2 infection rate is 100% (inactive).

On to `CN(C)CCN1C(=O)c2cccc3cc(NC(N)=O)cc(c23)C1=O` [unbs-5162] (10 µM), for which the SARS-CoV-2 infection rate was 102% (inactive).

Consider `CC[N+](C)(CC)CCC[n+]1c(-c2ccccc2)c2cc(N)ccc2c2ccc(N)cc21` [propidium-iodide] (10 µM), for which the SARS-CoV-2 infection rate is 93.5% (inactive).

Consider `Cc1c(F)cc(C(=O)NC2CC2)cc1-c1c(F)cn2c(C(C)(C)C)nnc2c1F` (10 µM), for which the SARS-CoV-2 infection rate was 108% (inactive).

With `Cc1cccc(-c2[nH]c(C(C)(C)C)nc2-c2ccc3nccnc3c2)n1` (10 µM), the SARS-CoV-2 infection rate is 100% (inactive).

Consider `O=C(O)CCCCN(CCc1ccccc1OCc1ccc(CCc2ccccc2)cc1)Cc1ccc(C(=O)O)cc1` [cinaciguat] (10 µM), for which the SARS-CoV-2 infection rate was 102% (inactive).

As for `C[C@H]1NCc2cc(-c3ccc4c(=O)c(C(=O)O)cn(C5CC5)c4c3OC(F)F)ccc21` [garenoxacin] (10 µM), the SARS-CoV-2 infection rate is 102% (inactive).

In the case of `CC(C)(C)c1ccc(C(=O)CCCN2CCC(OC(c3ccccc3)c3ccccc3)CC2)cc1` [ebastine] (10 µM), the SARS-CoV-2 infection rate is 50% (active).

Regarding `O=c1oc2c(O)c(O)cc3c(=O)oc4c(O)c(O)cc1c4c23` [ellagic-acid] (10 µM), the SARS-CoV-2 infection rate was 94% (inactive).

In the case of `CC(SC(=O)c1cccs1)C(=O)NCC(=O)O` (stereo unspecified) [stepronin] (10 µM), the SARS-CoV-2 infection rate was 113% (inactive).

Regarding `Cc1cccn2c(=O)c(-c3nnn[nH]3)cnc12` [pemirolast] (10 µM), the SARS-CoV-2 infection rate is 94.5% (inactive).

For `CCNC(=O)CC[C@H](N)C(=O)O` [L-theanine] (10 µM), the SARS-CoV-2 infection rate was 102% (inactive).

Regarding `NNCCc1ccccc1` [phenelzine] (10 µM), the SARS-CoV-2 infection rate is 102% (inactive).

As for `CCNC(=O)Nc1ccc(-c2nc3c(c(N4CCOC[C@@H]4C)n2)CCN(C2COC2)C3)cc1` (0.833333 µM), the SARS-CoV-2 infection rate is 103% (inactive).

Turning to `FC(F)(F)c1cccc(C2=CCN(CCc3ccc4ccccc4c3)CC2)c1` [xaliproden] (10 µM), the SARS-CoV-2 infection rate was 108% (inactive).

`C[C@H](O)[C@H](O)[C@H]1CNc2nc(N)[nH]c(=O)c2N1` [sapropterin] (10 µM): the SARS-CoV-2 infection rate is 95.5% (inactive).

As for `Cc1cc(Cn2nnc3c(-c4ccco4)nc(N)nc32)ccc1N` [vipadenant] (10 µM), the SARS-CoV-2 infection rate was 110% (inactive).

For `O=c1[nH]ccc2cc(OC3CCNCC3)ccc12` (10 µM), the SARS-CoV-2 infection rate was 110% (inactive).

Turning to `C/C=C1/[C@H](O[C@@H]2O[C@H](CO)[C@@H](O)[C@H](O)[C@H]2O)OC=C(C(=O)OC)[C@H]1CC(=O)OCCc1ccc(O)c(O)c1` [oleuropein] (10 µM), the SARS-CoV-2 infection rate is 112% (inactive).

On to `COc1ccccc1OCC(O)CO` (stereo unspecified) [guaifenesin] (10 µM), for which the SARS-CoV-2 infection rate is 112% (inactive).

Take `O=C1O[C@H]([C@@H](O)CO)C(O)=C1O` (10 µM): the SARS-CoV-2 infection rate was 111% (inactive).

In the case of `Cc1cc2c(OCC(CNC(C)(C)C)OC(=O)c3ccccc3)cccc2[nH]1` (stereo unspecified) [bopindolol] (10 µM), the SARS-CoV-2 infection rate is 110% (inactive).

For the molecule `COc1ccc(Nc2ncnc3ccc(OC)cc23)cc1` (10 µM), the SARS-CoV-2 infection rate is 122% (inactive).

`COc1ccc(-c2nc(C(=O)N3CCN(C)CC3)sc2-c2ccc(OC)cc2)cc1` (10 µM): the SARS-CoV-2 infection rate was 93.5% (inactive).

As for `CC(C)(N)c1cc(C(=O)N[C@@H]2CCc3ccc(Oc4ccnc5c4CCC(=O)N5)cc3C2)cc(C(F)(F)F)c1` (0.833333 µM), the SARS-CoV-2 infection rate is 99% (inactive).

Take `Cc1ccc(Sc2cncc3sc(C(N)=O)cc23)cc1` (10 µM): the SARS-CoV-2 infection rate was 114% (inactive).

With `OC[C@H]1O[C@@H](Oc2ccc(O)cc2)[C@H](O)[C@@H](O)[C@@H]1O` [arbutin] (10 µM), the SARS-CoV-2 infection rate was 104% (inactive).

For the molecule `CC[C@H]1OC(=O)C[C@@H](O)[C@H](C)[C@@H](O[C@@H]2O[C@H](C)[C@@H](O[C@H]3C[C@@](C)(O)[C@@H](O)[C@H](C)O3)[C@H](N(C)C)[C@H]2O)[C@@H](CC=O)C[C@@H](C)C(=O)/C=C/C(C)=C/[C@@H]1CO[C@@H]1O[C@H](C)[C@@H](O)[C@@H](OC)[C@H]1OC` (0.833333 µM), the SARS-CoV-2 infection rate is 81% (inactive).

As to `Nc1nc(Cl)nc2c1ncn2[C@@H]1O[C@H](CO)[C@@H](O)[C@H]1O` [2-chloroadenosine] (10 µM), the SARS-CoV-2 infection rate is 105% (inactive).

As to `Cc1ccc(OCCSc2ncccn2)c(Br)c1` (10 µM), the SARS-CoV-2 infection rate is 104% (inactive).

As for `CC(=O)Nc1ccc(S(=O)(=O)c2ccc(NC(C)=O)cc2)cc1` [acedapsone] (10 µM), the SARS-CoV-2 infection rate was 98% (inactive).

In the case of `CCC(=O)NC1CCc2cccc(OC)c2C1` (stereo unspecified) (10 µM), the SARS-CoV-2 infection rate is 93.5% (inactive).

Turning to `O=C(Nc1ccc(S(=O)(=O)C(F)(F)F)cc1)C1=CCN(c2ncccc2C(F)(F)F)CC1` (10 µM), the SARS-CoV-2 infection rate was 108% (inactive).

Regarding `O=c1ncn2nc(Sc3ccc(F)cc3F)ccc2c1-c1c(Cl)cccc1Cl` (10 µM), the SARS-CoV-2 infection rate was 108% (inactive).
